NCOA1 inh: human NCOA1 inhibition; Q15788; HEK293 GAL4-SRC1 luciferase reporter, luminescence; inhibition, % at 3.6 µM; 360,000 tested, 0.12% active;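 active = inhibition above the campaign mean plus 3 SD, with each screening campaign given its own cutoff, cut at about 60% in these data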;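 also: 0% = DMSO treated cells and 100% = gossypol at 36 µM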
NCOA2 inhibitor: inhibits human steroid receptor coactivator 2; Q15596; HEK293 GAL4-SRC2 luciferase reporter, luminescence; inhibition, % at 9 µM; 370,000 tested, 0.17% active; AID 651957;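 active = inhibition above the mean inhibition of all tested compounds plus 3 SD, set per campaign, cut at about 52% in these data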;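 also: 0% = DMSO treated cells and 100% = cells given Gossypol at 36 µM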
SRC3 inh: inhibitors of human steroid receptor coactivator 3 (SRC3); HEK293 GAL4-SRC3 luciferase reporter, luminescence; Q9Y6Q9; inhibition, % at 3.6 µM; 360,000 tested, 0.17% active;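 active = inhibition above a per-campaign cutoff, the mean of all compounds plus 3 SD, cut at about 60% in these data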;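 also: 0% = DMSO-treated cells and 100% = gossypol-treated cells at 36 µM; higher means less SRC3-driven luciferase light from the GAL4 reporter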
Target sequence (Q9Y6Q9 whole entry, looked up, the tested form may be a part): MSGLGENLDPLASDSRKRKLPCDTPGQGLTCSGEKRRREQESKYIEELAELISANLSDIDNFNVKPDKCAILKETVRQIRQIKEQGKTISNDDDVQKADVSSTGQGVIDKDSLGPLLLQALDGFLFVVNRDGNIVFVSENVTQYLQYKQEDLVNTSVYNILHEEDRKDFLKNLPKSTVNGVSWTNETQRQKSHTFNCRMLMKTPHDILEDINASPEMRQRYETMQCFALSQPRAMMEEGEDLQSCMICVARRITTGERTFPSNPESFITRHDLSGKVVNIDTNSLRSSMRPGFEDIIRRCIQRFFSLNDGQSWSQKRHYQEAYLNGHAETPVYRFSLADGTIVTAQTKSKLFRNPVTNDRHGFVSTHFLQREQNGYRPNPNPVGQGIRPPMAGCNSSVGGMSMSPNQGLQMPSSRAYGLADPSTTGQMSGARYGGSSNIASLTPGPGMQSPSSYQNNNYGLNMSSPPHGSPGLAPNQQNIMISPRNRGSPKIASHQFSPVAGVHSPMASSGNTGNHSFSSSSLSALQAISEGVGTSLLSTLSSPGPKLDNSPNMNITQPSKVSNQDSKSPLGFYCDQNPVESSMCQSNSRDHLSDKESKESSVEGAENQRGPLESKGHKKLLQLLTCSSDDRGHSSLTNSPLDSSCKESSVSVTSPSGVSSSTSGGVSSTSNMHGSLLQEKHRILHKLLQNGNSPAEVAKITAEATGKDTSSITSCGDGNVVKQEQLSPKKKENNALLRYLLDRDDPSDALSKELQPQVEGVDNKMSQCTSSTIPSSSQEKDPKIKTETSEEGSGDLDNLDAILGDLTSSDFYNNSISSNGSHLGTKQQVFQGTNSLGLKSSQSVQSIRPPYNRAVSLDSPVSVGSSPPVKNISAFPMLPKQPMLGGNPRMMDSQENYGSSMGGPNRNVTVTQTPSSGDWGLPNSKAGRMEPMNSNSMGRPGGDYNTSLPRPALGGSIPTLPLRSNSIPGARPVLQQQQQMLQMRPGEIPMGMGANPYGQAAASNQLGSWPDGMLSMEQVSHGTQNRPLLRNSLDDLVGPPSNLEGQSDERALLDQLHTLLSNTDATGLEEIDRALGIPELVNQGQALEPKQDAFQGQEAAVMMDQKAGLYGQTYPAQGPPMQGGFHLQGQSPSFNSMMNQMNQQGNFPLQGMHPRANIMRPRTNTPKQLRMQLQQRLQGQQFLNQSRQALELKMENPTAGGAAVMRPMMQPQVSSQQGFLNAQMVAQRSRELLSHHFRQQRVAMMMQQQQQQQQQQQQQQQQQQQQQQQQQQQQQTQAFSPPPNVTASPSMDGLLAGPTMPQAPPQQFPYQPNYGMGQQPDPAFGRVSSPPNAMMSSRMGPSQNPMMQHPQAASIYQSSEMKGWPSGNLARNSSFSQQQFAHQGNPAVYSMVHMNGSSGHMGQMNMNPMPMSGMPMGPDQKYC
EBV LMP1 NFkB: reduces LMP1-driven NF-kappaB luciferase signal. AID 504558. inhibition, % at 12.5 µM. LMP1-induced NF-kappaB luciferase reporter cells, luminescence. 350,000 tested, 0.69% active; in the data active = inhibition above about 41%; inconclusive = no clear call, values can overlap the other calls;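 also: 0% = neutral control wells and 100% = reference inhibitor control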
LRH-1 inv ag: suppresses constitutive activity of human LRH-1; O00482; HEK293T StAR-luciferase reporter, LRH-1 transfected, 24 h; inhibition, % at 3.6 µM; 360,000 tested, 0.13% active;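 active = inhibition above the mean inhibition of all tested compounds plus 3 SD, cut at about 73% in these data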;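 also: 0% = DMSO wells and 100% = reporter-only cells lacking LRH-1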
* = called active by the depositor; ? = inconclusive; · = no result given; ! = not active in a repeat. The list is not random: actives were taken first. Their share in the collection is about 0.78%.

SMILES	NCOA1 inh	NCOA2 inhibitor	SRC3 inh	EBV LMP1 NFkB	LRH-1 inv ag
O=C(NCCc1ccccn1)c1ccc(OC2CCN(Cc3ccccn3)CC2)cc1	-41	13	-15	-9	-13
COCCNC(=O)C1Cc2c(ccc3ccccc23)O1 (configuration not stated)	-12	3	3	1	-3
O=C(CCc1ccccc1)N[C@H]1[C@H](OC(=O)c2ccco2)CCC[C@@]12C(=O)N(Cc1ccccc1)c1ccccc12	·	11	·	·	·
Cc1c(CCC(=O)NCCCC(=O)O)c(=O)oc2cc3oc4c(c3cc12)CCCC4	13	63*	2	14	9
S=C(NCCN1CCOCC1)N/N=C/c1cccs1	3	2	-2	-2	-7
COc1ccc(-c2ccc(-c3cc(=O)oc4cc(OC)c(OC)c(OC)c34)cc2)cc1F	-17	1	-21	16	-34
Cc1ccc(CNC(=O)c2ccc(N3CCC4(CC3)CC(c3ccccc3)=NO4)c([N+](=O)[O-])c2)cc1	-2	-8	16	78*	17
CN(C)CC(C(=O)c1ccccc1)c1ccccc1 (configuration not stated)	45	40	50	78*	7
CCSC1=C(C#N)C(c2ccc(C)o2)CC(=O)N1 (configuration not stated)	-14	2	7	49*	-7
CCC(C)N(CC(=O)Nc1cccc(C)c1C)C(=O)CCl (configuration not stated)	62*	·	62*	37	42
C/C(=N\NC(=O)COc1ccccc1-c1ccccc1)c1ccccn1	-28	27	22	41*	-11
CC(=O)CC[C@@H]1CC[C@]2(CCCN(S(C)(=O)=O)C2)O1	·	36	·	·	·
Cc1ccc(-c2nc(CSCC(=O)N3CCN(c4ccccn4)CC3)c(C)o2)cc1	-5	3	-1	7	32
CC1CC(C)CN(S(=O)(=O)c2ccc(NC(=O)CCN3C(=O)C4CC=CCC4C3=O)cc2)C1 (configuration not stated)	-13	-47	4	72*	-6
Cc1ccc(C(=O)O/N=C(\N)c2ccccn2)c(C)c1	57	77*	70*	87*	72
O=C(c1cc(F)ccc1F)N(Cc1ccccn1)CC1CCCO1 (configuration not stated)	·	3	·	·	·
CC(c1nccs1)N(C)C(=O)CCc1nnc(-c2ccc(-c3ccccc3)cc2)o1 (configuration not stated)	-3	37	13	14	13
CN(C)c1ncnc2c1ncn2C1OC(CO)C(O)C1O (configuration not stated)	-5	-19	4	36	-23
Cc1ccc2nc(NC(=O)c3ccco3)sc2c1	-78	26	-58	53*	-58
CN(Cc1ccccc1)C(=O)OCc1cn(Cc2cc(F)cc(F)c2)nn1	·	-11	·	·	·
CCCCCC(=O)NC(=S)Nc1ccc(Br)cc1C	-9	-34	13	44*	8
O=C1c2ccccc2S(=O)(=O)N1Cc1nc2ccccc2s1	16	52	19	76*	9
O=C(CN1C(=O)c2ccccc2S1(=O)=O)c1ccc(F)cc1	14	32	46	69*	-16
O=C(CSc1nnc(-c2ccncc2)n1-c1ccccc1)Nc1ccc2c(c1)OCCO2	·	22	·	·	·
O=C(NCc1ccccc1)C(=O)Nc1cccc(C(=O)O)c1	-143	-55	-96	67*	-169
SMILES	NCOA1 inh	NCOA2 inhibitor	SRC3 inh	EBV LMP1 NFkB	LRH-1 inv ag
Cc1ccc(NCCN(C)C)c2c(=O)c3cc(O)ccc3sc12	64*	-69	59	45*	43
COc1ccc(C(=O)CSc2nnc(-c3cccnc3)n2-c2ccccc2)cc1	·	-2	·	·	·
CSC1SCC2C(=O)N(C)C(C(C)C)C(=O)OCC(NC(=O)c3cnc4ccccc4n3)C(=O)NC(C)C(=O)N(C)C1C(=O)N(C)C(C(C)C)C(=O)OCC(NC(=O)c1cnc3ccccc3n1)C(=O)NC(C)C(=O)N2C (configuration not stated)	85*	66*	86*	85*	96*
Cc1ccccc1OCC(=O)Nc1cccc(C(=O)O)c1	-48	-17	-50	77*	-98
Cc1ccccc1C(=O)N1CCN(c2ccc(NC(=O)c3ccco3)cc2Cl)CC1	14	8	2	51*	-1
COc1cccc(C2=Cc3ccc(F)cc3C(CC(C)=O)N2c2ccc(-c3cncnc3)cc2)c1 (configuration not stated)	·	-21	·	·	4
O=[N+]([O-])c1ccc(Sc2cccc[n+]2[O-])c2nonc12	89*	93*	84*	4	90*
COc1cccc(-c2nc(-c3ccccn3)no2)c1	·	58*	·	·	·
CC(C)(C)c1ccc(Cn2c(=O)cnc3ccccc32)cc1	16	37	21	63*	5
N/C(=N\OC(=O)c1ccccc1Cl)c1ccccn1	-53	20	-11	65*	-75
COC(=O)c1cccc2c1-c1ccccc1/C2=N/O	33	43	42	44*	-2
CSc1nc(N)nc(SCC(=O)C23CC4CC(CC(C4)C2)C3)c1C#N	-16	0	18	69*	11
Cc1sc2ncn(CC(=O)N3CCC(C(N)=O)CC3)c(=O)c2c1S(=O)(=O)N1CCOCC1	1	-24	4	46*	8
Cc1c(C)n(C(=O)CSc2nncn2C)c2ccccc12	4	-14	2	4	19
CCCN(CC1CC1)C(=O)c1ccc(CNC(=O)c2cccc(Br)c2)cc1	·	-9	·	·	·
COC(=O)c1ccc(CSc2nnc(-c3c[nH]c4ccccc34)n2C)o1	-15	-17	-1	-5	7
O=C(N[C@@H](Cc1ccccc1)C(=O)N[C@@H](Cc1ccccc1)C(=O)O)OCc1ccccc1	8	-7	-8	0	-12
COC(=O)c1cc2c(c3c4cc(C)ccc4n(S(=O)(=O)c4ccc(C)cc4)c13)C(=O)N(C)C2	·	-11	·	·	·
COCCn1c(C)cc(C(=O)CSc2nnc(C)s2)c1C	-29	31	-10	74*	-34
COCCCOc1ccnc(CS(=O)c2nc3ccccc3[nH]2)c1C (configuration not stated)	-69	-34	-48	-20	-18
N#Cc1ccc(/C=C2\CC3(OC(=O)C4CCCC4)CCCN2C3)cc1 (configuration not stated)	·	-20	·	·	·
O=C(Nc1cccc(-c2ccc(N3CCCCC3)nn2)c1)C(F)(F)F	-36	14	-60	55*	-58
O=C(Cc1ccc(Cl)cc1)NCC(=O)N1CCCCC1	-2	-7	8	45*	13
O=C(N/N=C/c1ccccc1C(=O)O)c1ccc(COc2cccc3cccnc23)cc1	-1	-10	-8	7	13
COc1ccc(N2C(=O)C(Cl)=C(NCc3ccccc3)C2=O)cc1	-1	-17	-12	65*	10
COC(=O)[C@]12C[C@H](CC(=O)NCc3cccc4ccccc34)C(=O)N(Cc3ccc(Cl)cc3Cl)C1=C[C@H](COCc1ccccc1)O[C@@H]2C	·	4	·	·	·
COc1ccc2c(c1)C(c1ccc(C)o1)=NNC(c1ccccc1)=N2	-23	-14	-16	43*	-65
COc1ccc(-c2cn3cc(C(=O)NN)ccc3n2)cc1	-67	-19	-67	-6	-93

Screens (PubChem BioAssay)
